Reference: PubChem BioAssay (NCATS)
Results filed as inconclusive are left out. Calls of active or inactive are those of the source. The call rests on the fitted dose curve; in most records, active means well fitted cell-killing curve with a large enough effect; inconclusive means small, poorly fitted or top-dose-only effect, or effect the other way; inactive means flat fitted curve, though single readings scatter.

Columns and labels:
Assay in all cases: Primary qHTS to identify gynecologic anti-cancer compounds using libraries of approved drugs and bioactive compounds (AID 1345084); further: nearly all actives have a fitted effect of over 55% in size
Conditions in all cases: Gynecologic cancer cell panel viability, ATPlite luminescence, 48 h; series mostly up to 57.5 µM
OV90 = test system: OV90
Outline: (§1)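 Five-point cytotoxicity, 48 h drug exposure at 37 C, 5% CO2, on cells seeded 16 h beforehand. ATP content read by ATPlite luminescence.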

PA-1 = test system: PA-1
Outline: as §1

SKOV3 = test system: SKOV3
Outline: as §1

Tov-21-G = test system: Tov-21-G
Outline: as §1

Tov112D = test system: Tov112D
Outline: as §1
On the % scale 0 is the no-effect control and ±100 the full control effect.

CC(/C=C/C1(O)C(C)(C)CC(O)CC1(C)O)OC1OC(CO)C(O)C(O)C1O (stereo not given)
inactive: Potency (OV90) | Potency (PA-1) | Potency (SKOV3) | Potency (Tov-21-G) | Potency (Tov112D)

CC1CCC2(NC1)OC1C(=O)C3C4CCC5CC(O[C@@H]6O[C@H](CO)[C@@H](O)[C@H](O)[C@H]6O[C@@H]6O[C@@H](C)[C@H](O)[C@@H](O)[C@H]6O)CCC5(C)C4CCC3(C)C1C2C (stereo not given in full)
inactive: Potency (OV90) | Potency (PA-1) | Potency (SKOV3) | Potency (Tov-21-G) | Potency (Tov112D)

CC(C)(O)c1ccc2c(c1)C(=O)CC1[C@](C)(CO)CCC[C@]21C (stereo not given in full)
inactive: Potency (OV90) | Potency (PA-1) | Potency (SKOV3) | Potency (Tov-21-G) | Potency (Tov112D)

C=C(C(=O)O)C1CCC(C)C2CCC(=O)OC2(C)C1 (stereo not given)
inactive: Potency (OV90) | Potency (PA-1) | Potency (SKOV3) | Potency (Tov-21-G) | Potency (Tov112D)

CCOC(=O)c1ccnc(CNCC(=O)N(CC)CCN(C)C)c1
inactive: Potency (OV90) | Potency (PA-1) | Potency (SKOV3) | Potency (Tov-21-G) | Potency (Tov112D)

C[C@H]1[C@H](C)CC[C@]2(C(=O)O[C@@H]3O[C@H](CO)[C@@H](O)[C@H](O)[C@H]3O)CC[C@]3(C(=O)O)C(=CCC4[C@@]5(C)CC[C@H](O[C@@H]6O[C@H](CO)[C@@H](O)[C@H](O)[C@H]6O)C(C)(C)C5CC[C@]43C)[C@H]12 (stereo not given in full)
inactive: activity change, negative = cytotoxicity (OV90) -4.18% [at 11.6 µM] | activity change, negative = cytotoxicity (PA-1) 5.91% [at 11.6 µM] | activity change, negative = cytotoxicity (SKOV3) 23.4% [at 11.6 µM] | activity change, negative = cytotoxicity (Tov-21-G) -3.54% [at 11.6 µM] | activity change, negative = cytotoxicity (Tov112D) 2.01% [at 11.6 µM]

CC1CCC2(C)C(CC(O)C(O)C23CO3)C1(C)CCC1=CC(O)OC1=O (stereo not given)
inactive: Potency (OV90) | Potency (PA-1) | Potency (SKOV3) | Potency (Tov-21-G) | Potency (Tov112D)

CC(=O)O[C@H]1C[C@@H]2[C@]3(CC[C@]4(C)[C@@H](C5(C)CCC(C(C)(C)O)O5)[C@@H](O)C[C@@]24C)C[C@@]32CC[C@H](O[C@@H]3OC[C@@H](O)[C@H](O)[C@H]3O)C(C)(C)[C@H]12 (stereo not given in full)
inactive: Potency (OV90) | Potency (PA-1) | Potency (SKOV3) | Potency (Tov-21-G) | Potency (Tov112D)

COc1cc(/C=C/C(=O)OC2[C@H](O)CC(O)(C(=O)O)C[C@H]2O)ccc1O (stereo not given in full)
inactive: Potency (OV90) | Potency (PA-1) | Potency (SKOV3) | Potency (Tov-21-G) | Potency (Tov112D)

CC(C)CC(=O)OC[C@H]1O[C@@](COC(=O)CC(C)C)(O[C@H]2O[C@H](CO)[C@@H](O)[C@H](O)[C@H]2O)[C@@H](OC(=O)CC(C)C)[C@@H]1OC(=O)CC(C)C
inactive: Potency (OV90) | Potency (PA-1) | Potency (SKOV3) | Potency (Tov-21-G) | Potency (Tov112D)

C=C1CCC2(OC1)OC1CC3C4CC=C5CC(O)CC(O[C@@H]6OC[C@@H](O)[C@H](O)[C@H]6O)C5(C)C4CCC3(C)C1(O)C2C (stereo not given in full)
inactive: Potency (OV90) | Potency (PA-1) | Potency (SKOV3) | Potency (Tov-21-G) | Potency (Tov112D)

OC[C@H]1O[C@@H](Oc2ccc3c(c2)OC[C@H]2c4cc5c(cc4O[C@@H]32)OCO5)[C@H](O)[C@@H](O)[C@@H]1O
inactive: Potency (OV90) | Potency (PA-1) | Potency (SKOV3) | Potency (Tov-21-G) | Potency (Tov112D)

O=C(O)[C@H]1CCCC[C@H]1C(=O)N1CCc2ccccc2[C@H]1CN1C(=O)c2ccccc2C1=O
inactive: Potency (OV90) | Potency (PA-1) | Potency (SKOV3) | Potency (Tov-21-G) | Potency (Tov112D)

COc1ccc(C2=CC(=O)OC2Cc2ccc(O)cc2)c(O)c1 (stereo not given)
inactive: Potency (OV90) | Potency (PA-1) | Potency (SKOV3) | Potency (Tov-21-G) | Potency (Tov112D)

CCNC(=O)CCC/C=C\C[C@@H]1[C@@H](/C=C/C(O)CCc2ccccc2)[C@@H](O)C[C@@H]1O (stereo not given in full)
inactive: Potency (OV90) | Potency (PA-1) | Potency (SKOV3) | Potency (Tov-21-G) | Potency (Tov112D)

C=C(C)C(=O)O[C@H]1C[C@@](C)(OC(C)=O)[C@@]2(O)CC[C@@](C)(O)[C@H](OC(C)=O)[C@@]23OC(=O)C(COC)=C13
inactive: Potency (OV90) | Potency (PA-1) | Potency (SKOV3) | Potency (Tov-21-G) | Potency (Tov112D)

CC1CCC2(C)C(CC(O)C(O)C23CO3)C1(C)CCC1=CC(=O)OC1O (stereo not given)
inactive: Potency (OV90) | Potency (PA-1) | Potency (SKOV3) | Potency (Tov-21-G) | Potency (Tov112D)

COc1c(C)c2c(c(O)c1C/C=C(\C)CC/C=C(\C)CCC(=O)O)C(=O)OC2
inactive: Potency (OV90) | Potency (PA-1) | Potency (SKOV3) | Potency (Tov-21-G) | Potency (Tov112D)

C=C1CC[C@H]2[C@@](C)(CCC[C@@]2(C)C(=O)O)[C@@H]1CCC(C)CCO (stereo not given in full)
inactive: Potency (OV90) | Potency (PA-1) | Potency (SKOV3) | Potency (Tov-21-G) | Potency (Tov112D)

C=C1CC2C3(C)C(OC(C)=O)CC(=O)OC(C)(C)C3C(O)C(OC(C)=O)C2(C)C2C(=O)OC(C)C(=O)C12C (stereo not given)
inactive: Potency (OV90) | Potency (PA-1) | Potency (SKOV3) | Potency (Tov-21-G) | Potency (Tov112D)

C[C@]1(OC(=O)/C=C/c2ccccc2)C[C@H](O)[C@]2(O)C=CO[C@@H](O[C@@H]3O[C@H](CO)[C@@H](O)[C@H](O)[C@H]3O)C12 (stereo not given in full)
inactive: Potency (OV90) | Potency (PA-1) | Potency (SKOV3) | Potency (Tov-21-G) | Potency (Tov112D)

COc1c(OC2OC(CO)C(O)C(O)C2O)ccc(O)c1C(=O)OCc1ccccc1O[C@@H]1O[C@H](CO)[C@@H](O)[C@H](O)[C@H]1O (stereo not given in full)
inactive: Potency (OV90) | Potency (PA-1) | Potency (SKOV3) | Potency (Tov-21-G) | Potency (Tov112D)

CC(CO[C@@H]1O[C@H](COC(=O)/C=C/c2ccc(O)c(O)c2)[C@@H](O)[C@H](O)[C@H]1O)C1(O)COC(=O)C1 (stereo not given in full)
inactive: Potency (OV90) | Potency (PA-1) | Potency (SKOV3) | Potency (Tov-21-G) | Potency (Tov112D)

O=C(O)c1ccc(CCCc2ccc(OCCc3ccc(F)cc3)cc2)o1
inactive: Potency (OV90) | Potency (PA-1) | Potency (SKOV3) | Potency (Tov-21-G) | Potency (Tov112D)
